This is a sample that favours compounds with a hit; in the whole collection about 3.7% have one here.
NALP3 yeast inh: NALP3 inflammasome inhibitors in reconstituted yeast, primary screen, luminescence, uHTS; Yeast reconstituted NLRP3/ASC/caspase-1, beta-gal luminescence, 24 h; inhibition, % at 10 µM; 0.39% of 330,000 active; AID 2825, 2010;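 active means inhibition of 50% or more; inactive means inhibition below 50%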;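 further: plate controls were induced DMSO wells for no effect and uninduced yeast grown without galactose for full effect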
TIM10 inh: growth inhibitors of isogenic TIM10 control yeast, primary screen, counter-screen for tim10-1 yeast inhibitor project, luminescence, uHTS. inhibition, % at 10 µM. 1.4% of 330,000 active. S. cerevisiae TIM10 strain growth, BacTiter-Glo luminescence, 24 h;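 active means inhibition of 40% or more at the single tested concentration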;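 further: wild-type TIM10 isogenic control strain grown at permissive 25 °C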
PfHsp90 set2: growth inhibition of PfHsp90-expressing yeast, primary screen, antimalarial PfHsp90 inhibitor project, S. cerevisiae, BacTiter-Glo luminescence, single point, set 2; 0.32% of 310,000 active; inhibition, % at 9.4 µM; BacTiter-Glo ATP, 48 h; yeast lacking PDR1 and PDR3 efflux regulators;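 active means every replicate shows inhibition above about 80%, whatever the replicate mean, limit read from the data; inconclusive means mean inhibition reaches the set limit but some replicate falls short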;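 further: 0% = DMSO neutral controls and 100% = 20 µM radicicol positive controls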
tim23-1 inh: growth inhibitors of tim23-1 mutant yeast, primary screen, luminescence, uHTS | inhibition, % at 20 µM | S. cerevisiae tim23-1 growth, BacTiter-Glo luminescence, 24 h | AID 463212, 2010 | 1.3% of 330,000 active;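 active means growth inhibition of the mutant yeast at or above 50%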;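 further: temperature-sensitive mutant grown at 25 °C; plate controls were DMSO-treated mutant yeast for no effect and medium wells lacking yeast for full effect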
tim10-1 inh: growth inhibitors of tim10-1 mutant yeast, primary screen, luminescence, uHTS. S. cerevisiae tim10-1 ts strain growth, BacTiter-Glo, 24 h. inhibition, % at 20 µM. 2.2% of 330,000 active. AID 463190, 2010;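 active means inhibition of at least 40%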;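 further: mutant grown at 25 °C; 0% = DMSO wells with yeast and 100% = wells holding no yeast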
tim10-1 conf: growth inhibitors of tim10-1 mutant yeast, confirmation, single concentration, luminescence, S. cerevisiae; S. cerevisiae tim10-1 ts strain growth, BacTiter-Glo, 24 h; shares compounds with tim10-1 inh; AID 463213, 2010; inhibition, % at 20 µM; 56% of 7,400 active;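 active means inhibition of yeast growth at or above a set limit in either of two repeat tests at 20 µM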;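 further: tim10-1 mutant grown at permissive 25 °C to find synthetic lethal compounds; 0% = DMSO yeast wells and 100% = medium wells without yeast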
TIM10 conf: growth inhibitors of wild-type TIM10 yeast, confirmation, counter-screen for tim10-1 synthetic lethality project, single concentration, luminescence, S. cerevisiae; shares compounds with TIM10 inh; S. cerevisiae tim10 strain growth, BacTiter-Glo luminescence, 24 h; inhibition, % at 10 µM; 63% of 4,600 active; AID 463215, 2010;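 active means inhibition of yeast growth at or above a set limit in either of two replicates at 10 µM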;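 further: this counterscreen used the strain with wild-type TIM10; 0% = yeast with DMSO and 100% = medium wells lacking yeast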
* marks the source's active call; other numbers are inactive results; ? = inconclusive; / = no result shown.

SMILES | NALP3 yeast inh | TIM10 inh | PfHsp90 set2 | tim23-1 inh | tim10-1 inh | tim10-1 conf | TIM10 conf
O=C(NCc1ccccc1OC(F)(F)F)C1CCC(=O)N(C2CC2)C1 (centres undefined) | 8.6 | 1.3 | -11.8 | -2.4 | -1.9 | / | /
CCC(=O)NC(c1cc(Cl)c2ccccc2c1O)C(C)C (centres undefined) | 10.6 | 17.5 | / | 34.1 | 21.4 | / | /
O=C(c1ccc(O)cc1)c1ccc(O)cc1O | -1.8 | -9.3 | -11.6 | -3.1 | -4.6 | / | /
COC(C/C=C\C(=O)[C@H](C)OCc1ccccc1)OC | 4.6 | 42.5* | 4.2 | 40.6 | 44.1* | 41.5* | 26.4
CCOC(=O)c1cnc2ccc(OC)cc2c1Nc1ccc2c(c1)OCCO2 | 22.2 | 42.7* | 0.2 | 48.1 | 56.3* | 48.3* | 14.4
CCCN1C(=O)/C(=C/c2ccncc2)SC1=S | -2.6 | 53.2* | -0.6 | 46.3 | 44.5* | 24.2 | -16.9
NC(=O)c1ccsc1NC(=O)c1cccs1 | 14.3 | 19.9 | 7.9 | 36.5 | -2.4 | / | /
Cc1ccc(S(=O)(=O)N(C)C)cc1NC(=O)COC(=O)/C=C/c1ccc(F)cc1 | 2.6 | -3.0 | 9.3 | 4.5 | -7.9 | / | /
COc1cc(OC)cc(C(=O)N2CCN(c3ccccc3F)CC2)c1 | -14.1 | -8.2 | -5.8 | 26.6 | 27.6 | / | /
Cc1ccc2cc(/C=C(\C#N)C(N)=O)c(N3CCCCC3)nc2c1 | 16.7 | 46.1* | -2.5 | 32.2 | 41.6* | 17.7 | 33.7*
COc1ccc(CC(=O)NC(C)c2ccc(S(N)(=O)=O)cc2)cc1S(=O)(=O)N1CCOCC1 (centres undefined) | -2.1 | 2.7 | 8.5 | 8.4 | 2.4 | / | /
COc1ccc(S(=O)(=O)n2nc(OC(=O)c3ccncc3)cc2N)cc1 | 11.3 | 16.2 | 0.2 | 13.4 | 22.9 | / | /
Cc1coc2c1C(=O)C(=O)c1c-2ccc2c1CCCC2(C)C | 7.8 | 43.6* | -76.5 | 47.4 | 47.7* | 37.6* | 36.5*
Cc1ccc(/C=C/C(=O)Nn2cnnc2)cc1 | 39.1 | 41.7* | 15.8 | 44.7 | 55.7* | 27.0 | 38.8*
Cc1cc(C)c(S(=O)(=O)c2ccc(F)cc2C)c(Cl)n1 | 5.7 | 2.4 | -10.7 | 8.4 | 3.1 | / | /
O=C(N/N=C1\CCCc2ccccc21)c1cccc(Br)c1 | 34.2 | 0.4 | 4.5 | 35.9 | 18.7 | / | /
O=C(O)c1ccc(N=N/C(=N\Nc2ccc(C(=O)O)cc2)c2ccccc2)cc1 | 32.7 | 10.2 | 12.0 | 24.7 | 5.1 | / | /
COc1ccc(NCc2nnc(SCc3ccc(Cl)cc3)n2-c2ccccc2)cc1 | 12.9 | 54.4* | -12.3 | 49.9 | 52.4* | 39.4* | -24.4
CCOC(=O)C(C(=O)OCC)C(Nc1ccc(Br)cc1)c1ccccc1 (centres undefined) | 49.0 | 50.7* | 11.8 | 44.8 | 51.2* | 39.2* | 52.0*
CN(C(=O)CSCC(=O)Nc1ccc(Cl)cc1)C1CCCCC1 | 14.3 | -0.1 | -12.9 | 14.0 | 3.5 | / | /
NC(=O)/C(=N\OC(=O)c1ccco1)c1nc(-c2ccc(Br)cc2)cs1 | 48.1 | 45.8* | -18.9 | 47.0 | 42.6* | 39.7* | 43.4*
CC(C)CN1C(=O)/C(=C/c2cccs2)NC1=S | -31.5 | 48.2* | -9.9 | 49.9 | 42.8* | 16.9 | 40.5*
OC(CNCC(c1ccc(Cl)cc1Cl)c1c[nH]c2ccccc12)c1ccccc1 (centres undefined) | 17.8 | 59.2* | / | -2.3 | 53.8* | -15.9 | 60.9*
CC1CCCN(C(=O)c2ccc([N+](=O)[O-])o2)C1 (centres undefined) | 27.3 | 45.9* | 2.1 | 40.9 | 56.9* | 40.2* | 40.2*
CCCC(=O)Nc1ccc(-c2nc3cc(C)ccc3o2)cc1 | 24.0 | 54.9* | 9.0 | 47.9 | 43.5* | 32.2* | 51.7*
SMILES | NALP3 yeast inh | TIM10 inh | PfHsp90 set2 | tim23-1 inh | tim10-1 inh | tim10-1 conf | TIM10 conf
COc1ccc(N2CCN(C(=O)c3ccc4nc(N5CCCCC5)sc4c3)CC2)cc1 | 30.8 | 40.1* | -4.6 | 37.5 | 43.5* | 33.9* | 33.1*
CCOC(=O)c1ccc(N2C(=O)CC(N3CCCC(C)C3)C2=O)cc1 (centres undefined) | 6.6 | 46.4* | / | 27.7 | 65.6* | 66.2* | 46.6*
Cc1c(Cl)cnc(NC(=O)COC(=O)c2ccc([N+](=O)[O-])s2)c1Cl | 13.6 | 65.8* | -76.2 | -18.5 | 49.0* | 27.4 | 81.8*
CC(=O)Oc1ccc(C23c4ccccc4C2(OC(C)=O)c2cc(OC(C)=O)ccc23)cc1 (centres undefined) | / | / | -24.6 | / | / | / | /
COc1ccc(S(=O)(=O)N(C)C[C@H]2Oc3c(NC(=O)NC(C)C)cccc3C(=O)N([C@H](C)CO)C[C@@H]2C)cc1 | 5.3 | 6.7 | 2.1 | -1.0 | -14.5 | / | /
CCC1(c2ccccc2)NC(=O)N(CC(=O)Nc2ccccc2N2CCCC2)C1=O (centres undefined) | -1.8 | -1.4 | 1.0 | -14.9 | -6.2 | / | /
Clc1ccc(Nc2nc(C3CC3)cs2)cc1 | 20.4 | 43.1* | -18.0 | 47.9 | 53.7* | 48.8* | 19.6
CCOC(=O)c1cccc(NC(=O)Nc2cc(OC)ccc2OC)c1 | 22.1 | 40.3* | -64.9 | 38.7 | 40.8* | 27.6 | 28.4
CN(NS(=O)(=O)c1ccc(F)cc1)c1ncc(C(F)(F)F)cc1Cl | 21.4 | 12.1 | -29.1 | 9.7 | 16.1 | / | /
CCn1nc(C)c(CNC(=O)c2ccc(OC3CCN(Cc4ccccn4)CC3)cc2)c1C | 23.3 | 6.9 | -0.5 | 13.1 | 2.1 | / | /
CC(OC(=O)c1ccc(NC(=O)CC#N)cc1)C(=O)NC(c1ccccc1)c1ccccc1 (centres undefined) | -6.4 | 18.7 | -34.7 | 1.4 | 10.5 | / | /
N/N=C(/Cc1nc2ccccc2[nH]1)c1ccc([N+](=O)[O-])cc1 | -13.0 | 51.0* | 12.3 | 27.9 | 41.6* | 50.5* | 57.8*
O=C(NC(=S)Nc1ccccc1[N+](=O)[O-])c1cncc(Br)c1 | 26.4 | 17.3 | -31.6 | 44.8 | 40.0 | 13.6 | /
COc1ccc(NC(=O)CCCn2nc(C)c3c(C)n(-c4ccccc4)nc3c2=O)cc1 | 9.4 | 4.3 | -0.4 | 5.0 | 11.0 | / | /
CCOC(=O)c1c(N2C(=O)CC(Sc3ccccc3C(=O)O)C2=O)sc2c1CCCC2 (centres undefined) | 2.8 | 43.1* | 21.5 | 31.2 | 53.8* | 44.0* | 40.5*
COc1cc(C(=O)/C=C/c2cccnc2)c([N+](=O)[O-])cc1OC | 16.8 | 41.2* | -12.8 | 37.6 | 42.0* | 39.0* | 32.8*
Cc1cccc(N2CCN(C(=O)C3CCN(c4ncnc5c4nc4n5CCCCC4)CC3)CC2C)c1 (centres undefined) | 0.8 | 30.6 | 8.9 | 35.6 | 32.7 | / | /
COc1ccccc1N1CCN(C(=O)c2ccc3c(c2)CCN3S(=O)(=O)c2ccccc2)CC1 | 16.0 | 9.9 | 22.7 | 26.7 | 14.9 | / | /
